Potency data for 40 compounds are collected here from PubChem BioAssay (Tox21).

Activity calls are given as the source filed them. A call without a number means that no potency is given here. Calls follow the shape of the dose curve; as a rule, active = well fitted activation curve with a large enough effect in the repeat runs; inconclusive = weak or mixed curves; inactive = flat fitted curve, though single readings scatter.

The target of the assay is KiSS-1 receptor (Homo sapiens) (UniProt Q969F8). In words: Human kisspeptin (KISS1R) small molecule agonists, calcium flux assay in KISS1R-HEK293 cells (AID 1920064). The following applies: KISS1R-HEK293, calcium flux fluorescence, agonist; series mostly up to 76.8 µM. The source says: National Center for Advancing Translational Sciences [NCATS]
Chain of KiSS-1 receptor (Homo sapiens) (Q969F8 whole entry, looked up): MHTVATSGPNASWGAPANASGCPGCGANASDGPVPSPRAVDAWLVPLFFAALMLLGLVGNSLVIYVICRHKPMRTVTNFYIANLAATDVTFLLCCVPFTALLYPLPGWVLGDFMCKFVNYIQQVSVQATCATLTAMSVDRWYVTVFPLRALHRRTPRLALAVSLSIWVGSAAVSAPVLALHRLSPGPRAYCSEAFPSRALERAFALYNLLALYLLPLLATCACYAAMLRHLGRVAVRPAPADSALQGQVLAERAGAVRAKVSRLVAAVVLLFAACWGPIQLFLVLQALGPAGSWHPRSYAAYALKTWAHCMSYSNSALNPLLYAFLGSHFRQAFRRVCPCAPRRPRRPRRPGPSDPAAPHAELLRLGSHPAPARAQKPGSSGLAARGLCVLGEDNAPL
Division of Preclinical Innovation [DPI]
U.S. Environmental Protection Agency [EPA]
National Institutes of Environmental Health Sciences [NIEHS]
National Toxicology Program [NTP]
U.S. Food and Drug Administration [FDA]
Kisspeptin and its receptor KISS1R play key roles in mammalian reproduction due to their involvement in the onset of puberty and control of the hypothalamic-pituitary-gonadal axis such as regulates GnRH release from the hypothalamus. The kisspeptin/KISS1R system also plays a direct role in peripheral organs (including the ovary, testis, uterus, and placenta) and is implicated in reproductive diseases such as miscarriage and polycystic ovary syndrome (PCOS). Abnormal KISS1R activity is associated with abnormal puberty, infertility, endometriosis, and hormone-dependent tumors. The KISS1 receptor (KISS1R, also called GPR54), a G-protein-coupled receptor (GPCR), acts (through phospholipase C) to increase intracellular inositol trisphosphate and then release intracellular calcium stores. Cell-based KISS1R-HEK293 assay is using HEK293 cells that have been genetically engineered to express the human KISS1R, which activity can be measured by calcium signaling. A compound/drug can activate (agonist) KISS1R that can be monitored by levels of intracellular calcium.
KISS1R-HEK293 cells developed by Codex Corp contain human KISS1R gene, which was stably integrated into HEK 293 cells. The compound activation can be detected by fluorescence intensity via calcium flux assay. This cell line has been used to screen the Tox21 10K compound library to identify agonists of KISS1R.
KISS1R-Hek293 cells were dispensed at 1500 cells/4uL/well in 1536-well black wall/clear bottom plates using a multidrop dispenser. After the assay plates were incubated at a 37 C/5% CO2 incubator for 18 hours, 4 microL of Calcium Dye Solution was added to each well. The plates were incubated at 37 C for 1 hour. And then 23 nL of compounds dissolved in DMSO, positive controls, or DMSO only was transferred to the assay plate by a pin tool station. The fluorescence intensity in the plates was measured using FDSS 7000EX kinetic plate reader with a filter set of Ex/Em=480/540 for 3 min at 1 sec intervals. Each test compound was measured at 15 concentrations and in triplicates.
(In general: Calcium flux is commonly read through the fluorescence of an indicator in the cells.)
As to `O=C(NC(=O)c1ccccc1Cl)Nc1ccc(OC(F)(F)F)cc1`, the Potency entry was “inactive”. As for `CC1(C)C(C=C(Cl)Cl)C1C(=O)OC(C#N)c1ccc(F)c(Oc2ccccc2)c1` (stereo not given), the Potency result is “inactive”. The entry for `CCCCCCCCCl` is “inactive”; for `CC(Cl)C(=O)O` (stereo not given) it is “inactive”; for `O=C(Cc1ccccc1)c1ccccc1` it is “inactive”. The value for `ClC1=C(Cl)C2(Cl)C3C(Cl)C=CC3C1(Cl)C2(Cl)Cl` (stereo not given) was “inactive”.

As for `O=C(O)CF`, the Potency result was “inactive”. Consider `CC(C)OS(C)(=O)=O`, for which the Potency result is “inactive”.

In the case of `CCOC(=O)CC(SP(=S)(OC)OC)C(=O)OCC` (stereo not given), the Potency result is “inactive”.

For the compound `CCCCCCCCCCCOC(=O)c1ccccc1C(=O)OCCCCCCCCCCC`, the Potency entry was “inactive”.

Turning to `CC(C)C1(C)N=C(c2nc3ccccc3cc2C(=O)O)NC1=O` (stereo not given), the Potency result is “inactive”. As for `C=CCN=C=S`, the Potency entry was “inactive”.

`CCNc1nc(Cl)nc(NC(C)C)n1`: the Potency entry was “inactive”.

In the case of `COc1cc(-c2ccc(N)c(OC)c2)ccc1N`, the Potency result was “inactive”. For `CCOC(=O)c1ccccc1N`, the Potency entry was “inactive”. For the compound `C[C@]12CCC(=O)C=C1CC[C@@H]1[C@@H]2CC[C@]2(C)C(=O)CC[C@@H]12`, the Potency entry was “inactive”.

On to `Cc1cc(Cl)ccc1N`, for which the Potency result is “inactive”.

Take `CC(C)(C)C(O)(CCc1ccc(Cl)cc1)Cn1cncn1` (stereo not given): the Potency entry is “inactive”.

Turning to `O=c1[nH]c(=O)[nH]c(=O)[nH]1`, the Potency entry was “inactive”. In the case of `CCOC(=O)CP(=O)(OCC)OCC`, the Potency entry was “inactive”. In the case of `Nc1ccc(Br)cc1`, the Potency entry is “inactive”. The value for `CC(Cl)Cl` was “inactive”; that for `CCOP(=O)(CN(CCO)CCO)OCC` was “inactive”.

In the case of `NCCc1ccc(O)cc1`, the Potency entry was “inactive”. The entry for `Clc1cccc(Cl)c1` is “inactive”; for `CCC(C)(C)c1ccc(O)c(C(C)(C)CC)c1` it is “inactive”. Take `CCCCOC(=O)CCC(=O)OCCCC`: the Potency result is “inactive”.

On to `CCOCN(C(=O)CCl)c1c(C)cccc1CC`, for which the Potency result was “inactive”. The entry for `COC(=O)Nc1nc2ccccc2[nH]1` is “inactive”; for `CNC(=O)Oc1ccccc1OC(C)C` it is “inactive”; for `CCC(=O)OC1(c2ccccc2)CCN(C)CC1` it is “inactive”.

Take `COC(=O)c1sccc1S(=O)(=O)NC(=O)Nc1nc(C)nc(OC)n1`: the Potency entry was “inactive”. The value for `c1cc2c3c(cccc3c1)CC2` was “inactive”; that for `O=P(O)(Oc1ccccc1)Oc1ccccc1` was “inactive”; that for `CN(C)CCc1c[nH]c2cccc(OP(=O)(O)O)c12` was “inactive”. Consider `OCCSCSCCO`, for which the Potency entry was “inactive”. The value for `CCCCN(CCCC)N=O` was “inactive”; that for `O=S(=O)(O)C(F)(F)C(F)(F)C(F)(F)C(F)(F)C(F)(F)C(F)(F)F` was “inactive”; that for `Cc1cnc[nH]1` was “inactive”. The entry for `C[C@@H]1O[C@@H](O[C@H]2C[C@@H](O)[C@]3(CO)[C@H]4[C@H](O)C[C@]5(C)[C@@H](C6=CC(=O)OC6)CC[C@]5(O)[C@@H]4CC[C@]3(O)C2)[C@H](O)[C@H](O)[C@H]1O` is “inactive”.
